This is part of a sample that, as a whole, favours compounds with a hit. Of some 83,000 tested, about 20% had one in any assay.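 Assay: single dose, 48 h. Readout: percent growth (0 = no net growth; negative = cell death). Active: <10.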 A number with no mark means an inactive call. Activity calls are given as the source filed them.
Each compound was assayed on U251 CNS (assay: NCI-60 one-dose screen, 48 h (100 = growth as untreated, 0 = no growth, -100 = all killed)). Conditions: 10 µM unless noted.

Compound	growth
O=Cc1ccc([N+](=O)[O-])s1	89.6%
CC(C)(C)n1cc(-c2ccnc(NCCCNS(=O)(=O)c3ccc(F)cc3)c2)c(-c2cccc(F)c2)n1	45.5%
O=C1C(Cl)=C(Nc2ccc(O)cc2)C(=O)N1Cc1ccc(Cl)cc1	47.1%
COc1cc(CNC(=O)CCCC/C=C/C(C)C)ccc1OCc1nnc(Nc2ccc([N+](=O)[O-])cc2)o1	48.6%
O=C(N/N=C/c1ccc(F)cc1)c1ccc(C(F)(F)F)nc1Nc1cccc(C(F)(F)F)c1	-41% (active)
C=C(C)[C@@H]1CC[C@]2(C(=O)NCCNCCN)CC[C@]3(C)[C@H](CC[C@@H]4[C@@]5(C)C/C(=C/c6ccncc6)C(=O)C(C)(C)[C@@H]5CC[C@]43C)[C@@H]12	91.2%
O=C(COc1ccc(-c2nc3ccccc3[nH]2)cc1)N=Nc1c(O)[nH]c2ccc(Cl)cc12	-45.1% (active)
C/C(=N/O)c1ccc(F)cc1	83.2%
COc1ccc(C2=Nc3c/c(=C\c4c(O)[nH]c5ccc(Cl)cc45)ccc3=N2)cc1	42%
CCOC(=O)c1cnc2ccccc2c1Cl	102%
CCCc1cc(NC)nc(S(=O)(=O)CC)n1	107%
COc1ccc(/C=C2\C(=O)N=C3N2NC(c2cc(Br)ccc2O)C=C(C)N3c2ccccc2)cc1 (stereo not given)	93.8%
O=S(=O)(NCCNc1nccc(-c2c(-c3cccc(F)c3)nc3occn23)n1)c1ccc(Br)cc1	85.5%
CCn1cc(C(=O)N/N=C/c2cccs2)c(=O)c2cc(F)c(N3CCNC(C)C3)c(F)c21 (stereo not given)	53.3%
Cn1c(=O)c2[nH]c(N/N=C/c3ccccc3Br)nc2n(C)c1=O	111%
CCCCCCNC(=O)Oc1ccc(/C(=C(/C)Cc2ccc(OC)cc2)c2ccc(OCCCN(C)C)cc2)cc1	-46.7% (active)
O=C(OCc1ccc2cccc(O)c2n1)N1CCN(C(=O)c2cc3cc(F)ccc3[nH]2)CC1	-87.2% (active)
CC(=O)[C@@H]1CCC=C2CC[C@]3(C)[C@@H](CC[C@@H]4[C@@]5(C)CCCNC(C)(C)[C@@H]5CC[C@]43C)[C@H]21	-98.8% (active)
O=c1oc2ccc([N+](=O)[O-])cc2cc1Br	101%
S=C(Nc1ccc(-c2nc(N3CCOCC3)c3cccn3n2)cc1)Nc1cccnc1	31.7%

Compound	growth
O=C1/C(=C/c2ccc(-c3ccc(Br)cc3)o2)SC(=S)N1CCc1ccc(O)cc1	78.9%
CCOC(=O)CSc1ncnc2c1c(-c1ccccc1)c(-c1ccccc1)n2-c1ccc(C)cc1	49.1%
CCNc1cc(-c2cccc(OC(F)(F)F)c2)nc2ccc(N3CCCC3)cc12	-68.3% (active)
CCCCNC(=O)Oc1ccc(/C(=C(/CC)Cc2ccccc2)c2ccc(OCCN3CCCCCC3)cc2)cc1	25.7%
COc1ccc(-c2nc3c(c(-c4ccccc4)nn3-c3ccccc3)c(-c3ccc(N4CCOCC4)cc3)c2C#N)cc1	84.8%
COc1cc(-c2csc(NC(=O)c3cc(-n4cnc(C)c4)cc(C(F)(F)F)c3)n2)cc(OC)c1OC	56.9%
COc1cc(CNS(=O)(=O)c2ccc(C)cc2)ccc1OCc1cn(-c2ccc(Br)cc2)nn1	101%
Nc1ncnc2c1N=C(c1ccc3c(c1)OCO3)CC(c1ccc([N+](=O)[O-])cc1)N2 (stereo not given)	86.8%
COc1ccc(-c2nc3c(c(-c4ccccc4)nn3-c3ccccc3)c(-c3ccc(N4CCN(C)CC4)cc3)c2C#N)cc1	77.4%
CCOC(=O)C(=Cc1cccc(Cl)c1)C(=O)OCC	26.6%
O=C1NC(=O)c2c1c1c3ccccc3ccc1c1[nH]c3ccc(Br)cc3c21	20.7%
CC1(c2ccccc2O)NN=C(/N=C/c2cccc([N+](=O)[O-])c2)N1C(Cc1c[nH]c2ccccc12)C(=O)O (stereo not given)	96.1%
CCOP(=O)(OCC)c1nc(-c2ccccc2)oc1NCc1cccnc1	107%
CCOC(=O)c1cn2ncnc(Oc3ccc(NC(=O)NC4CCCCC4)c(Cl)c3)c2c1C	49.3%
COC(=O)c1cc(-c2ccccc2)[nH]c1N/N=C/c1c(Cl)cccc1Cl	12.1%
COc1ccc(-c2nnc(-c3ccc4c(c3)nc(-c3ccncc3)n4C3CCCCC3)o2)cc1	59.7%
CC(C)(C)c1cc(-c2nc3ccc(N4CCN(S(C)(=O)=O)CC4)cc3[nH]2)cc(C(C)(C)C)c1O	90.2%
CCCCN1C(=O)/C(=c2\sc3n(c2=O)C2C(NN=3)N(CC)C(=O)N2CC)c2ccccc21 (stereo not given)	5.8% (active)
N#Cc1nn(-c2cc(=O)[nH]c3ccc(Cl)cc23)c(N)c1C#N	103%
Cc1ccc(-n2c(=S)[nH]c3sc4c(c3c2=O)CCC(=O)C4)cc1	36.7%

Reference: PubChem BioAssay (NCI)
